Reference: publication PMC7862700, “An all-to-all approach to the identification of sequence-specific readers for epigenetic DNA modifications on cytosine”

Key:
Assay in all cases: DAPPL (digital affinity profiling via proximity ligation, sequencing); 10 mM Tris-HCl pH 7.5, 50 mM NaCl, 1 mM DTT, 4% glycerol, room temperature, 30 min; GST-TFs on glutathione beads, 16-mer random dsDNA library, 0.1% formaldehyde crosslink after washing; high values mean tight binding
[1] = target: T1, FEV (Homo sapiens, UniProt Q99581 1-238); conditions: protein: recombinant; tags: N-terminal GST; dsDNA, one strand shown
T1 sequence: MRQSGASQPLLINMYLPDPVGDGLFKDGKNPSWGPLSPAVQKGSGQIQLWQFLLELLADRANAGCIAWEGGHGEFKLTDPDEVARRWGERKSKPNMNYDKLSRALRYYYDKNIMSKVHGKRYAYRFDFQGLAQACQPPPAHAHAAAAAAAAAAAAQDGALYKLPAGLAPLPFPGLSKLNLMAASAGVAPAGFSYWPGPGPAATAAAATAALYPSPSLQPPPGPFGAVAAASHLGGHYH
Method in brief: (§1)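 Binding signal is each hexamer's read frequency for a factor divided by its frequency in the tag-only sample. The factors were GST-fused human transcription factors from yeast, captured on glutathione beads, DNA-barcoded and pooled with that sample. Pools were incubated with 200 nmole of a random double-stranded 16-mer DNA library in Tris/NaCl/DTT/glycerol buffer at room temperature for 30 min, then washed, crosslinked with 0.1% formaldehyde, proximity-ligated with BsaI/T4 ligase (1 h, 37 °C), PCR-amplified and sequenced on an Illumina NextSeq500.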

[2] = target: ETV5 (Homo sapiens, UniProt P41161 1-510); conditions: protein: recombinant; tags: N-terminal GST; dsDNA, one strand shown
Method in brief: as §1

[3] = target: HSF1 (Homo sapiens, UniProt Q00613 1-529); conditions: protein: recombinant; tags: N-terminal GST; chain copies: 3; dsDNA, one strand shown
Method in brief: as §1

[4] = target: T2, SPIC (Homo sapiens, UniProt Q8N5J4 1-248); conditions: protein: recombinant; tags: N-terminal GST; dsDNA, one strand shown
T2 sequence: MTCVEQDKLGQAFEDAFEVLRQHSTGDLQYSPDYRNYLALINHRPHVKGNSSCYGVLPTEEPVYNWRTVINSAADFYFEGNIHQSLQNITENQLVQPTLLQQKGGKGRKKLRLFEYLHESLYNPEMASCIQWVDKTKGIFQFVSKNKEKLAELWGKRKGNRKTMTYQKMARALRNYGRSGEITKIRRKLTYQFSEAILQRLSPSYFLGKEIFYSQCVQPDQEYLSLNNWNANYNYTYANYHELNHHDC
Method in brief: as §1

[5] = target: ELF4 (Homo sapiens, UniProt Q99607 1-663); conditions: protein: recombinant; tags: N-terminal GST; dsDNA, one strand shown
Method in brief: as §1

[6] = target: T3, ELK4 (Homo sapiens, UniProt P28324-2 1-405); conditions: protein: recombinant; tags: N-terminal GST; dsDNA, one strand shown
T3 sequence: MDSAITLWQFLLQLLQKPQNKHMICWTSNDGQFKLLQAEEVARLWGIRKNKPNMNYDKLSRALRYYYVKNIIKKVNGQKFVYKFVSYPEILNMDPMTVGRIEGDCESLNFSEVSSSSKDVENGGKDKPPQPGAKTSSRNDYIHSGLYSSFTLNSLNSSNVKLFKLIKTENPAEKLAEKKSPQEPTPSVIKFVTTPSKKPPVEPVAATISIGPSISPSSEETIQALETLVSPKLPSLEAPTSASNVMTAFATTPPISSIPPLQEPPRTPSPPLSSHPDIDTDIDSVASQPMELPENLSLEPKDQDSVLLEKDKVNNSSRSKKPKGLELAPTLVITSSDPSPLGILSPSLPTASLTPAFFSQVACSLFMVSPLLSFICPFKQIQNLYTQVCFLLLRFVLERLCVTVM
Method in brief: as §1

[7] = target: T4, ETV2 (Homo sapiens, UniProt O00321 1-342); conditions: protein: recombinant; tags: N-terminal GST; dsDNA, one strand shown
T4 sequence: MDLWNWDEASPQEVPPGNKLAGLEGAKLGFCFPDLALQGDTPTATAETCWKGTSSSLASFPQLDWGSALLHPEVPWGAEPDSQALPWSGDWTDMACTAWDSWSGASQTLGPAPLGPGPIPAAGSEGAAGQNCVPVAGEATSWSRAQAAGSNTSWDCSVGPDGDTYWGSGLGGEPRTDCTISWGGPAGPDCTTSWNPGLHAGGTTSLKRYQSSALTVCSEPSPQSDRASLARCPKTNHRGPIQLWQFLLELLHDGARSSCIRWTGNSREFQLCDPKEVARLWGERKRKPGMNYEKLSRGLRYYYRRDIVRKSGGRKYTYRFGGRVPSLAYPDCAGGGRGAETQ
Method in brief: as §1

[8] = target: T5, ELF3 (Homo sapiens, UniProt P78545 1-371); conditions: protein: recombinant; tags: N-terminal GST; dsDNA, one strand shown
T5 sequence: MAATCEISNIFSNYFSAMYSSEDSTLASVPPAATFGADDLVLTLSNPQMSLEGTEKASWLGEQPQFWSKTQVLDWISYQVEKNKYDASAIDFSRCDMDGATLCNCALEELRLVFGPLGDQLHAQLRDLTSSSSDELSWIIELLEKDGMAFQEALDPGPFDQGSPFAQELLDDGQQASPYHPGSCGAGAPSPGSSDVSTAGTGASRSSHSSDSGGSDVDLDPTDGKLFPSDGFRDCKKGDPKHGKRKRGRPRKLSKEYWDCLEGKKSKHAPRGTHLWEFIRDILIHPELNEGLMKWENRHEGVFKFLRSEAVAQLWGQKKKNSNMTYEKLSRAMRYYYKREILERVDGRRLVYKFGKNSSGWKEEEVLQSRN
Method in brief: as §1

[9] = target: CRX (Homo sapiens, UniProt O43186 1-299); conditions: protein: recombinant; tags: N-terminal GST; dsDNA, one strand shown
Method in brief: as §1

[10] = target: ETV1 (Homo sapiens, UniProt P50549 1-477); conditions: protein: recombinant; tags: N-terminal GST; dsDNA, one strand shown
Method in brief: as §1

[11] = target: T6, ERF (Homo sapiens, UniProt P50548 1-548); conditions: protein: recombinant; tags: N-terminal GST; dsDNA, one strand shown
T6 sequence: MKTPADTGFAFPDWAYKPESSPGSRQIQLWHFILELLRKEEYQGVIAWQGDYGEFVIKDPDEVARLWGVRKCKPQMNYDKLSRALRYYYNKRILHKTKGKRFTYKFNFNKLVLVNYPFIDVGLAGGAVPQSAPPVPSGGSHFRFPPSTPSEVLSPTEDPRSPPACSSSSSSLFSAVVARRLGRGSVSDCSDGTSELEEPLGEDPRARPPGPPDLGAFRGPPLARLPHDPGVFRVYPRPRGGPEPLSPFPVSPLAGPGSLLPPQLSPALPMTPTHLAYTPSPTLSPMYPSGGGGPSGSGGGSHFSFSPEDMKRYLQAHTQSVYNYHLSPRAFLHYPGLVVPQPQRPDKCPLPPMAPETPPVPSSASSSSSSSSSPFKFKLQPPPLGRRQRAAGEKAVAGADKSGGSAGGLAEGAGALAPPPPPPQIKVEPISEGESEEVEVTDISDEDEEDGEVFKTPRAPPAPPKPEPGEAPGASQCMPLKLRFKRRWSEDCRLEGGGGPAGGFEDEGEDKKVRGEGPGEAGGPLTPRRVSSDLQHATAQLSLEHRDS
Method in brief: as §1

[12] = target: T7, ETV3L (Homo sapiens, UniProt Q6ZN32 1-361); conditions: protein: recombinant; tags: N-terminal GST; dsDNA, one strand shown
T7 sequence: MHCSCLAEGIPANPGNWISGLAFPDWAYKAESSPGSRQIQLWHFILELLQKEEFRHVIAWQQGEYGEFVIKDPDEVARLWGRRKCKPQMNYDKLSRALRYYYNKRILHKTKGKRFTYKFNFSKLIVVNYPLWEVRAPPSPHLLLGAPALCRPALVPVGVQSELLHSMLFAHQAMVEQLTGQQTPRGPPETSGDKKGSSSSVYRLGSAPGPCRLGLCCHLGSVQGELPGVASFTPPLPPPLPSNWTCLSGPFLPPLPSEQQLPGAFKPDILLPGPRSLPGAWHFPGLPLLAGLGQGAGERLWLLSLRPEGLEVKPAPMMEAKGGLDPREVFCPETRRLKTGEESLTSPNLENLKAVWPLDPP
Method in brief: as §1

[13] = target: T8, ETS2 (Homo sapiens, UniProt P15036 1-469); conditions: protein: recombinant; tags: N-terminal GST; dsDNA, one strand shown
T8 sequence: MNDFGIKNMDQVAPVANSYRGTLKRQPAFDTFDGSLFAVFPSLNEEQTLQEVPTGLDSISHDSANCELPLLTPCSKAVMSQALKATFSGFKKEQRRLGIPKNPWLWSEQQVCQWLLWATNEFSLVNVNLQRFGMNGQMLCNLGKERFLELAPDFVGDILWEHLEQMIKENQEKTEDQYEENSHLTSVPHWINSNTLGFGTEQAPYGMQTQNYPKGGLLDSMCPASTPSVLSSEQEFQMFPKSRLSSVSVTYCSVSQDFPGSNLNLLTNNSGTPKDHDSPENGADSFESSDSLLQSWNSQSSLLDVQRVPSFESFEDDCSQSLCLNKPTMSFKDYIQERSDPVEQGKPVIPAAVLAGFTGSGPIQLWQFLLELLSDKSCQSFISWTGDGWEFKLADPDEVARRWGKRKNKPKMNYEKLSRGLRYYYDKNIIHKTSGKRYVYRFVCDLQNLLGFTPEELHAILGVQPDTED
Method in brief: as §1

[14] = target: T9, SPDEF (Homo sapiens, UniProt O95238 1-335); conditions: protein: recombinant; tags: N-terminal GST; dsDNA, one strand shown
T9 sequence: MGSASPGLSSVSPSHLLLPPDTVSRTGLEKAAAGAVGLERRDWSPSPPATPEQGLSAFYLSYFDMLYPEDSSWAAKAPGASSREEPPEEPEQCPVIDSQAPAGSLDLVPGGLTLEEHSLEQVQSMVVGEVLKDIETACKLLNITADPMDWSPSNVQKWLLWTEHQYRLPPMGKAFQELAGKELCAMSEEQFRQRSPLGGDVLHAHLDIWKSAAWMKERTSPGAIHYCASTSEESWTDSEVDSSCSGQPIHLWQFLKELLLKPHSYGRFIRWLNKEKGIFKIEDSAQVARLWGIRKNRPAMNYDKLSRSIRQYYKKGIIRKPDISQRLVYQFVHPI
Method in brief: as §1

[15] = target: T10, ETV7 (Homo sapiens, UniProt Q9Y603 1-341); conditions: protein: recombinant; tags: N-terminal GST; dsDNA, one strand shown
T10 sequence: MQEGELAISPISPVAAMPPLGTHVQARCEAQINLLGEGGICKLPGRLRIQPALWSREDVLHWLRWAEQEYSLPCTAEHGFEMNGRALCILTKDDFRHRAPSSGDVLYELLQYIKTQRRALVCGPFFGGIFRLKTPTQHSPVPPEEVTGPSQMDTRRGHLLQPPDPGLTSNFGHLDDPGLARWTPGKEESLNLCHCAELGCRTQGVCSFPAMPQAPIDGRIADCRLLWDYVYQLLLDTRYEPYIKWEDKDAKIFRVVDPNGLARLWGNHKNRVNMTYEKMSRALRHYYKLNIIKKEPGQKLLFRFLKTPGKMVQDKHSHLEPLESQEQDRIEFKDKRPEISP
Method in brief: as §1

[16] = target: T11, ELF5 (Homo sapiens, UniProt Q9UKW6-2 1-255); conditions: protein: recombinant; tags: N-terminal GST; dsDNA, one strand shown
T11 sequence: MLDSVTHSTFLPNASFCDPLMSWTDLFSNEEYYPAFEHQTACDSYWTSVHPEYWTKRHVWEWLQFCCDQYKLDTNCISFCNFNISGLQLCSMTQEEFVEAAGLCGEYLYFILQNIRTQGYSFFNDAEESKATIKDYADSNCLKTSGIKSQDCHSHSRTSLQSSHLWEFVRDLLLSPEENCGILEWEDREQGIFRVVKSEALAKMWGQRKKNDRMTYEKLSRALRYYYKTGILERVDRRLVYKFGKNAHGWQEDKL
Method in brief: as §1

[17] = target: T12, ETV3 (Homo sapiens, UniProt P41162-2 1-143); conditions: protein: recombinant; tags: N-terminal GST; dsDNA, one strand shown
T12 sequence: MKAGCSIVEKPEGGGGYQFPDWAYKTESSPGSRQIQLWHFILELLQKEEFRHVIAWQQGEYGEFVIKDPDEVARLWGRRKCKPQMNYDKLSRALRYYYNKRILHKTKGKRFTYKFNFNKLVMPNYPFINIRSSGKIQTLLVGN
Method in brief: as §1

[18] = target: ETV6 (Homo sapiens, UniProt P41212 1-452); conditions: protein: recombinant; tags: N-terminal GST; dsDNA, one strand shown
Method in brief: as §1

Chain of ETV5 (P41161 whole entry): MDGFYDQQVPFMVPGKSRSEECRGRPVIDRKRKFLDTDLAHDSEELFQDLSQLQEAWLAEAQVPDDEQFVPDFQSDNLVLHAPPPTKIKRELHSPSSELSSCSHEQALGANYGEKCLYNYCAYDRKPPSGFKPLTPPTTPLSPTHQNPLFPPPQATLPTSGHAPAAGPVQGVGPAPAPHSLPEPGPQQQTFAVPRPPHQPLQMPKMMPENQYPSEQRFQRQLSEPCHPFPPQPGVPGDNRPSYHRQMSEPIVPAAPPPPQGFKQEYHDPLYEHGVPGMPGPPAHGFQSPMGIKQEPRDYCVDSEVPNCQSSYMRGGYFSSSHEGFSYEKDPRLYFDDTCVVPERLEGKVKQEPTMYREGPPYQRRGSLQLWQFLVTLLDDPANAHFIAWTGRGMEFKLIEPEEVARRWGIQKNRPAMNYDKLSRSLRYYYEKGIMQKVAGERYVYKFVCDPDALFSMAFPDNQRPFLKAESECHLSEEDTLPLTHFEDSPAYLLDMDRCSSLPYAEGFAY
Chain of CRX (O43186 whole entry): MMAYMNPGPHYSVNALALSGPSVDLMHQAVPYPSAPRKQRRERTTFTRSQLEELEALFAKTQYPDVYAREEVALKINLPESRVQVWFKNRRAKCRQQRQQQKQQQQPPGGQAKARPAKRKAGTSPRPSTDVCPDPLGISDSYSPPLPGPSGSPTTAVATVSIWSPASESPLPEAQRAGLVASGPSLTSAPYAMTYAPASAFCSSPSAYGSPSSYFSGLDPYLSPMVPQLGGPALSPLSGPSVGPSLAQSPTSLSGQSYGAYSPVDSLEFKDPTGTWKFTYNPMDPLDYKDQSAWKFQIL
Chain of ELF4 (Q99607 whole entry): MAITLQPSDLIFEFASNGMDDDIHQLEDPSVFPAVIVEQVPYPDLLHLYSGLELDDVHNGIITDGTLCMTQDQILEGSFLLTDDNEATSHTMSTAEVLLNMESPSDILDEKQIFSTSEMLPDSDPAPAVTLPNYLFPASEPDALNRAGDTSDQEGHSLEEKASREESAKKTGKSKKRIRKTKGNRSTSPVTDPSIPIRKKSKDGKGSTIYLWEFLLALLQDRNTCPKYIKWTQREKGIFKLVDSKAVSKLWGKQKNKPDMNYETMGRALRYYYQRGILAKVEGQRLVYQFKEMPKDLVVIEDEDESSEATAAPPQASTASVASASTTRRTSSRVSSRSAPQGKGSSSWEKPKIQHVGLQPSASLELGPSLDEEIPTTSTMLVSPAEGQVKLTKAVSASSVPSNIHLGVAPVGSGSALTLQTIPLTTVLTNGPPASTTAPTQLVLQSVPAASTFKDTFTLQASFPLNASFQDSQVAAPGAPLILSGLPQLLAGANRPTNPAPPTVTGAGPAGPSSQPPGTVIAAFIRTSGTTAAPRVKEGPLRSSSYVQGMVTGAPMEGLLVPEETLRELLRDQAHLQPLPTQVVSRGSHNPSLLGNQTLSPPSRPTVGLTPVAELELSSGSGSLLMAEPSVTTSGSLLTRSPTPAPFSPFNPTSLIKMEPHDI
Chain of ETV1 (P50549 whole entry): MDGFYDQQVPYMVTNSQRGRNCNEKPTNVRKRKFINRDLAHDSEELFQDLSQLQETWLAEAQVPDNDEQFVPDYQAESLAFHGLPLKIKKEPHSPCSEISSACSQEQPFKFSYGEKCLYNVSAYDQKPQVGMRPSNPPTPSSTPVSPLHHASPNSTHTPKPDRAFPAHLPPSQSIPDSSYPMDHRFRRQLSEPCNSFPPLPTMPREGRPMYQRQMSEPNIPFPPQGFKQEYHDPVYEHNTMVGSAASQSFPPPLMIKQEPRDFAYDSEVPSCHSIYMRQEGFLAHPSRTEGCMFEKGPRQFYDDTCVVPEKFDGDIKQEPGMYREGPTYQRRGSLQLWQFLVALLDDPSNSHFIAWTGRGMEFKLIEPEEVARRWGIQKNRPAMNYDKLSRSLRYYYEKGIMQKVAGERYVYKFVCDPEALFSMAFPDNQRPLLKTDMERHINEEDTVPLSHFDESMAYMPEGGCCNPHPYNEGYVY
Chain of ETV6 (P41212 whole entry): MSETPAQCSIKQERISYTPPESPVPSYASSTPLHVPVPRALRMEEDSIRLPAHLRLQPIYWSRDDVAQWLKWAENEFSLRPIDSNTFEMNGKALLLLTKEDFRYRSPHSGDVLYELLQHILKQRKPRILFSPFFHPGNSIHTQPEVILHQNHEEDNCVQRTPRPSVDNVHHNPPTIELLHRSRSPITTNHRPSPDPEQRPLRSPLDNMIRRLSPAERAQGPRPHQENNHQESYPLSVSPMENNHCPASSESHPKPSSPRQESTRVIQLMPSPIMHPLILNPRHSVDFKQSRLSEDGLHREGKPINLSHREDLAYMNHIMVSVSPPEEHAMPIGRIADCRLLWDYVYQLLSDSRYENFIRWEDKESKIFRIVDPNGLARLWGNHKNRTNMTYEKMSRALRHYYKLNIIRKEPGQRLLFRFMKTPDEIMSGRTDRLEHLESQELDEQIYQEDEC
Chain of HSF1 (Q00613 whole entry): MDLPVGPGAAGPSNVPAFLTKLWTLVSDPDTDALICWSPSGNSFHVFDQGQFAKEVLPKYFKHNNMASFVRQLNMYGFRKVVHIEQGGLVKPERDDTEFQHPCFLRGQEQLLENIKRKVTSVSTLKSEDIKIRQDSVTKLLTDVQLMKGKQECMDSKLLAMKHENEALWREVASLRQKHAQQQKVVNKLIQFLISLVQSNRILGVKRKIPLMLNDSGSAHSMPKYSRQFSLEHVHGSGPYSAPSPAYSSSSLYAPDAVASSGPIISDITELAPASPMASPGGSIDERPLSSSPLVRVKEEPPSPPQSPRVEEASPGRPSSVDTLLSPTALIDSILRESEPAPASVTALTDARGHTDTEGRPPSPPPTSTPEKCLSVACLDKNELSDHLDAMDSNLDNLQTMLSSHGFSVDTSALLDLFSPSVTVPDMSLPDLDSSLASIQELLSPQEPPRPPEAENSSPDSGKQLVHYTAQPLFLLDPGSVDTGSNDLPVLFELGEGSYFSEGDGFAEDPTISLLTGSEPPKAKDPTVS

Sequence	binding signal [1]	binding signal [2]	binding signal [3]	binding signal [4]	binding signal [5]	binding signal [6]	binding signal [7]	binding signal [8]	binding signal [9]	binding signal [10]	binding signal [11]	binding signal [12]	binding signal [13]	binding signal [14]	binding signal [15]	binding signal [16]	binding signal [17]	binding signal [18]
TCTACT	1.39 fold enrichment (6-mer frequency, TF over GST control)	1.39 fold enrichment (6-mer frequency, TF over GST control)	1.51 fold enrichment (6-mer frequency, TF over GST control)	1.51 fold enrichment (6-mer frequency, TF over GST control)	1.34 fold enrichment (6-mer frequency, TF over GST control)	1.27 fold enrichment (6-mer frequency, TF over GST control)	1.31 fold enrichment (6-mer frequency, TF over GST control)	1.38 fold enrichment (6-mer frequency, TF over GST control)	1.45 fold enrichment (6-mer frequency, TF over GST control)	1.47 fold enrichment (6-mer frequency, TF over GST control)	1.42 fold enrichment (6-mer frequency, TF over GST control)	1.51 fold enrichment (6-mer frequency, TF over GST control)	1.41 fold enrichment (6-mer frequency, TF over GST control)	1.42 fold enrichment (6-mer frequency, TF over GST control)	1.32 fold enrichment (6-mer frequency, TF over GST control)	1.37 fold enrichment (6-mer frequency, TF over GST control)	1.2 fold enrichment (6-mer frequency, TF over GST control)	1.41 fold enrichment (6-mer frequency, TF over GST control)
CCCCAT	1.2 fold enrichment (6-mer frequency, TF over GST control)	1.34 fold enrichment (6-mer frequency, TF over GST control)	1.1 fold enrichment (6-mer frequency, TF over GST control)	1.41 fold enrichment (6-mer frequency, TF over GST control)	1.34 fold enrichment (6-mer frequency, TF over GST control)	1.22 fold enrichment (6-mer frequency, TF over GST control)	1.52 fold enrichment (6-mer frequency, TF over GST control)	1.16 fold enrichment (6-mer frequency, TF over GST control)	1.15 fold enrichment (6-mer frequency, TF over GST control)	1.37 fold enrichment (6-mer frequency, TF over GST control)	1.16 fold enrichment (6-mer frequency, TF over GST control)	1.29 fold enrichment (6-mer frequency, TF over GST control)	1.32 fold enrichment (6-mer frequency, TF over GST control)	1.3 fold enrichment (6-mer frequency, TF over GST control)	1.19 fold enrichment (6-mer frequency, TF over GST control)	1.39 fold enrichment (6-mer frequency, TF over GST control)	1.31 fold enrichment (6-mer frequency, TF over GST control)	1.25 fold enrichment (6-mer frequency, TF over GST control)
